High-throughput results (PubChem BioAssay)
The entries come from a sample that favours hits as a whole.
Pf Dd2 inh – Plasmodium falciparum Dd2 growth inhibition. P. falciparum Dd2 growth, SYBR Green, 72 h. Potency, µM (doses to about 28.9 µM), most hits filed as inhibitors. hit rate 4.3% among 120,000. AID 1347417; active means well fitted inhibition curve with a large enough effect; further: nearly all actives have a fitted effect of over 65% in size
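Readout: SYBR Green fluorescence, 485 nm excitation, 535 nm emission, after ~16 h lysis at 37C. Before that, Dd2-infected red cells (2.5% hematocrit) grew 72 h with compound, 29 uM top final concentration.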
Each line names hits and unclear results; the compound was inactive in the other large screens.

Cc1sc2cc(C(=O)NCc3cccnc3)[nH]c2c1CN1CCCCC1	none
COc1ccc(-c2nc(C(C)C)nc3c2CCN(C(=O)Nc2ccccc2)CC3)cc1	Pf Dd2 inh 5µM
Fc1ccc(Nc2cc3c(cn2)CN(Cc2ccncc2)CCN3)cc1Cl	Pf Dd2 inh 7.1µM
COc1cc(Cl)ccc1C(=O)NC1CCN(c2cc(C(F)(F)F)nc(C)n2)CC1	Pf Dd2 inh 5.01µM
CCC(Sc1nc2c(sc3ccccc32)c(=O)n1CCc1ccccc1)C(=O)N(CC)CC (stereo not drawn)	none
O=C(NCc1ccccc1)c1ccc(CS(=O)(=O)c2c(Cl)cccc2Cl)o1	none
CCCC1c2nccn2CCCN1C(=O)Cn1c(=O)oc2ccccc21 (stereo not drawn)	none
Cc1ccc(C(=O)NCC23CCC=C2N(C)C(=O)CC3)cn1 (stereo not drawn)	none
COCCOC1CCN(C(=O)c2cc(F)ccc2F)CC1	none
CC(C)OCCCNC(=O)C1Cn2cccc2C(=O)N1Cc1ccccc1 (stereo not drawn)	none
COc1cccc(-c2cc3c(=O)n(CCNC(=O)Cc4c[nH]c5ccccc45)ccn3n2)c1	none
CN1CCN(c2nc3c(c(=O)[nH]2)CCN(CC2CCCCC2)CC3)CC1	none
COc1cc2c(cc1OC)C(COc1ccc3c(C)cc(=O)oc3c1)N(C(=O)c1cccc(C)c1)CC2 (stereo not drawn)	Pf Dd2 inh 5µM
O=C(O)c1cnc(-c2cc(NCc3ccccn3)nc3[nH]ccc23)c(Cl)c1	none
Cc1ccc(OCCn2c(COc3ccc(Cl)cc3)nc3ccccc32)cc1	none
Cc1nn(-c2ccc(C(C)C)cc2)c(C)c1[C@@H]1C=C[C@@H](NC(=O)NCc2ccccc2)C1	none
Cc1ccccc1CCC1CCCN(C(=O)c2ccccc2-c2nn[nH]n2)C1 (stereo not drawn)	none
CCOc1cc(C(=O)N2CCC[C@H]2c2nc(-c3ccc(C)cc3)no2)cc(OCC)c1OCC	none
Cc1ccc(CN2C[C@@H](CO)[C@H](NC(=O)c3ccccc3)C2)nc1	none
Cc1ccccc1C(=O)N1CCC2(CC1)OCC(C(=O)N1CCCC1)N2C(=O)c1cccc(F)c1 (stereo not drawn)	none
Cn1nccc1C(=O)N1CCOc2ccc(CN3CCc4ccccc4C3)cc2C1	none
Cc1cc(C)n(-c2nnc(Nc3ccc(C(C)C)cc3)c3ccccc23)n1	none
COc1ccc(NC(=O)N2CC(C(=O)N(C)C)C3(CCOCC3)C2)c(OC)c1 (stereo not drawn)	none
COc1ccc(NC(=O)C2=C(C)Nc3nc(SCc4ccc(Cl)cc4)nn3C2c2cccc(OC)c2OC)cc1 (stereo not drawn)	none
CCN(CC)C(=O)c1sc2c(c1C)c(=O)n(Cc1ccccc1)c(=O)n2Cc1c(C)cc(C)cc1C	Pf Dd2 inh 10µM
Cc1ccc2nc(COCC(=O)N3CCC4(CCCN(C)C4=O)C3)[nH]c2c1 (stereo not drawn)	none
CC(=O)N(C1CC1)C1CCOC2(CCN(C(=O)CCCc3ccccc3)CC2)C1 (stereo not drawn)	none
Cc1cn2cc(C(=O)NCc3cn4c(n3)SCC4)ccc2n1	none
CC(C)N1CCC[C@H]1c1nc(-c2ccc(OC3CCCCC3)nc2)no1	none
CCOC(=O)c1cnc2c(C)cccc2c1Nc1ccc(OC(C)C)cc1	none
Brc1ccc(-c2nc3ccccn3c2Nc2ccc3c(c2)OCCO3)o1	Pf Dd2 inh 13µM
COCC(=O)N1CCNC[C@H]1C(=O)N[C@@H](Cc1ccc(OC)cc1)C(=O)OC	none
COc1ccc(C2C=C(c3ccccc3)Nc3nc(NS(=O)(=O)c4ccc(C)cc4)nn32)cc1 (stereo not drawn)	none
Cc1ccc(CN2C(=O)[C@@H]3C[C@@H](O)CN3C3(CN(Cc4ccc(F)cc4)C3)C2=O)o1	Pf Dd2 inh 14µM
Cn1nccc1C(=O)N1CCCN(S(C)(=O)=O)c2ccccc21	none
CC1(C)CC(CC(=O)N[C@H](Cc2ccccc2)C2CC(O)C2)CC(C)(C)N1 (stereo partly drawn)	none
O=S(=O)(c1ccccc1)c1nnn2c1nc(NC1CC1)c1ccccc12	none
O=C(NCC1CCCCC1)C1CCN(C(=O)N2CC3CC(C2)[C@H]2CCCC(=O)N2C3)CC1 (stereo partly drawn)	none
O=C(Nc1cc(F)c(F)c(F)c1)N1CCC(OC2CCN(Cc3ccccc3)CC2)CC1	none
CN1CCCC1c1nc(C2CN(C(=O)c3cccn3C)C2)no1 (stereo not drawn)	none
CC1=C[C@@H](CNCc2ccccn2)[C@H](C(C)C)C[C@H]1Cc1nnc(-c2ccccc2F)o1	Pf Dd2 inh 3.16µM
Cc1cc(C)cc(Nc2nc3c(S(=O)(=O)c4cccc(Cl)c4)nnn3c3ccsc23)c1	none
COc1ccc(-c2ccc3ncc(Nc4ccnc(N5CCOCC5)c4)n3n2)cc1OC	none
CCOc1ccc(Cl)cc1CN(C)C(=O)C1CC(=O)N(CC)C1 (stereo not drawn)	none
O=C(O)C[C@@H]1CCN(C(=O)c2ccccc2)C[C@@H]1CCN1CCN(c2ccccn2)CC1	none
Cc1cccc(O[C@H]2COCCN(C(=O)c3cc(C)nn3C)C2)n1	none
Cc1nc(-c2c3n(c(=O)n(CC(=O)Nc4cccc(Cl)c4C)c2=O)CCCC3)no1	none
O=C1CCN(S(=O)(=O)c2ccccc2)CCCN(C(=O)C2CCC2)CCN1	none
COc1ccc(CN2CCc3nc(C)nc(-c4ccc(O)cc4)c3C2)cc1	none
CCc1ccccc1NC(=O)CSc1nc2n[nH]c(C)c2c(=N)n1-c1cccc(C)c1	none
O=C(c1nnc(COc2ccc(F)c(F)c2)n1-c1ccccc1)N1CCC[C@@H]1c1cccc(F)c1	none
CCCN(CCC)C(=O)CSc1c2c(nc3ccc(Cl)cc13)CCCC2	none
O=C1CC(c2ccccc2)N(Cc2ccncc2)CCCN(C(=O)CN2CCCC2=O)CCN1 (stereo not drawn)	none
COC[C@@H]1CN(C(=O)c2cccc(C)n2)C[C@H]1c1ccccn1	none
CCC(=O)N1C(C(=O)NC(C)C)COC12CCC(C)CC2 (stereo not drawn)	none
Cc1ccc(-c2noc([C@@H]3Cc4nc[nH]c4CN3CC3CCCCC3)n2)cc1	none
CCc1cccc(NC(=O)Cn2c(C)cc3nc4n(c(=O)c32)CCCCC4)c1	none
COc1ccc(S(=O)(=O)Nc2ccc3c(c2)N(C(C)=O)CCC3)cc1F	Pf Dd2 inh 10µM
CC1=C[C@@H](CN2CCN(c3ccccc3)CC2)[C@H](C(C)C)C[C@H]1Cc1nnc(-c2cncn2C)o1	Pf Dd2 inh 3.98µM
O=C(NCC1CC1)c1cn(C2CN(S(=O)(=O)c3cccc(F)c3)C2)nn1	none
CCOc1ccccc1N1CC(c2nc3ccccc3n2CCCOc2ccccc2OC)CC1=O (stereo not drawn)	none
COc1ccc(N2CC(c3noc(-c4cccc(C)c4)n3)CC2=O)cc1 (stereo not drawn)	none
CCNC(=O)N[C@@H]1C=C[C@@H](c2c(C)nn(-c3ccc(C(F)(F)F)cc3)c2C)C1	Pf Dd2 inh 4.5µM
COc1ccc(-n2nc3c(N4CCCC(C(=O)NCCc5ccc(C)cc5)C4)nnc(C)c3c2C)cc1 (stereo not drawn)	Pf Dd2 inh 8.9µM
Cc1ccc(NC(=O)Cn2c(=O)oc3cc(S(=O)(=O)N4CCCCC4)ccc32)c(C)c1	none
CC(C)N1CCC(CCN2C(=O)[C@H]3CNC[C@H]3C2=O)CC1	none
